Assay outcomes (PubChem BioAssay)
KinaseGlo FLuc: blocks Kinase-Glo luciferase, a counter-screen artifact | hit rate 0.28% among 200,000 | Q27757 | Potency, µM (series often up to 38.3 µM), for inactives: at the top dose activity change, negative = inhibition, hits mostly inhibitors | Kinase-Glo luciferase, ATP luminescence, 8 min; further: nearly all actives have a fitted effect of over 60% in size
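Compounds were added to a substrate mix at pH 7.2 (50 mM imidazole, 10 uM ATP, within the enzyme's linear range), followed by Kinase-Glo detection reagent; luminescence was measured after 8 minutes at ambient temperature.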
RORgamma inh: inhibitors of mouse ROR gamma transcriptional activity; P51450; Drosophila S2 Gal4-RORgamma UAS-luciferase reporter, 20 h; Potency, µM (doses to about 53.6 µM), without a hit: at the highest dose activity change, negative = inhibition, hits mostly inhibitors; hit rate 5.4% among 310,000; AID 2551; further: nearly all actives have a fitted effect of over 60% in size
Target sequence (P51450 whole entry, looked up, the tested form may be a part): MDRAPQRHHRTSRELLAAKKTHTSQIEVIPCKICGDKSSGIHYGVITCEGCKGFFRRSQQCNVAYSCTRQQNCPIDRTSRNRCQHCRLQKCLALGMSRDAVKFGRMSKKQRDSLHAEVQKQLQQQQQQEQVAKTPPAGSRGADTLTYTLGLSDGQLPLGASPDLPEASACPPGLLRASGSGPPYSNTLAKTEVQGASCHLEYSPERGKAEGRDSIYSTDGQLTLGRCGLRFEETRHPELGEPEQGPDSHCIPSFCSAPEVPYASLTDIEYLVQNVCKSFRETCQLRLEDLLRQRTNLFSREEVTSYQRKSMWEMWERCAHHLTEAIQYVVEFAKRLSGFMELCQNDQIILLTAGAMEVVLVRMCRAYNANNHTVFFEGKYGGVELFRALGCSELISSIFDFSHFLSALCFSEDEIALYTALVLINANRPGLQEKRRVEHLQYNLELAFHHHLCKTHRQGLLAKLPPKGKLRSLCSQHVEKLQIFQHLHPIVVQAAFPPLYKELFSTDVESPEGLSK
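Drosophila S2 cells stably expressing Gal4-DBD/mouse RORγ fusion under metallothionein promoter plus UAS-luciferase; compound 1 h, then 700 uM CuSO4 induction for 20 h at ambient temperature; inhibition read as reduced luminescence.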
VP16 counter: counter-screen for ROR gamma inhibitors: Gal4-VP16 reporter. Drosophila S2 Gal4-VP16 UAS-luciferase, luminescence, 20 h. Potency, µM (highest dose often 53.6 µM), for the others: at the top dose activity, negative = inhibition, usual class: inhibitors. hit rate 3.5% among 310,000. AID 2546;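 further: Gal4-VP16 expression switched on by copper sulfate through the metallothionein promoter; nearly all actives have a fitted effect of over 50% in size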
* marks the source's active call; other numbers are inactive results; ? = inconclusive; . = not tested or not shown; [ ] = dose if it differs, or a comment. Shown are actives, neighbours in structure and some others; about 6.2% of the full set was active somewhere. The call rests on the fitted dose curve; in most records, active means well fitted curve in the direction sought with a large enough effect; inconclusive means small, poorly fitted or top-dose-only effect, or another doubt; inactive means no such curve, though single readings can be large; an effect the other way counts as inactive or inconclusive. On the % scale 0 is the no-effect control and ±100 the full control effect; potency means the concentration at half of the fitted maximal effect.

SMILES	KinaseGlo FLuc	RORgamma inh	VP16 counter
O=S(=O)(c1ccccc1)c1cnc(-c2cccnc2)nc1-c1ccc(Cl)c(Cl)c1	0.7%	-8.9%	-10.1%
CC(C)N(C(=O)CS(=O)(=O)c1ccc(Cl)c(Cl)c1)C(C)C	-0.2%	38.4%	0.0%
COc1cccc(OCC(O)CNC2CCCC2)c1 (stereo not drawn)	.	-3.7%	8.1%
CCOC(=O)N1CCN(c2ncc(C(F)(F)F)cc2Cl)CC1	0.1%	10.1%	-5.2%
O=C(NN1C(=O)c2cc(Br)ccc2NC1c1cc(Br)cc(Br)c1O)c1ccncc1 (stereo not drawn)	-3.0%	5.01µM*	7.94µM*
CCc1cc(=O)oc2cc(OCC(=O)N3CCc4ccccc43)ccc12	-2.2%	0.5%	5.9%
O=C(NC(=S)Nc1ccccc1C(F)(F)F)c1ccccc1F	3.5%	6.31µM*	?
O=C1CC(N2CCCCC2)C(=O)N1c1ccccc1 (stereo not drawn)	2.8%	10µM*	20µM*
O=C(NN=C1CCN(Cc2ccccc2)CC1)c1cc2ccccc2cc1O	1.5%	4.1%	0.7%
Cc1cc(=O)n2[nH]c(C)c(-c3ccccc3)c2n1	-2.9%	-42.6%	-7.2%
COc1ccc(-n2c(COc3cccc(C)c3)nnc2SCC(=O)O)cc1	.	35.8%	-2.6%
Cc1ccc(S(=O)(=O)N2CCOCC2)cc1C(=O)c1nccn1C	1.0%	2.3%	-0.4%
COc1cccc(-n2c(CCn3nc(C)c([N+](=O)[O-])c3C)n[nH]c2=S)c1	-0.2%	?	-10.3%
CCN(CCCNC(=O)CN1C(=O)COc2ccc(S(=O)(=O)N3CCC(C)CC3)cc21)Cc1ccccc1	.	22.2%	-18.4%
COc1ccccc1/C=C/C=N/NC(=O)c1ccncc1	2.8%	5.62µM*	11.2µM*
COc1ccccc1NC(=O)CCNS(=O)(=O)c1ccc2c(c1)CCN2C(C)=O	.	4.7%	0.5%
CCCCNC(=S)NNC(=O)c1nn(C)c(C)c1Cl	8.9%	?	-9.2%
O=C1CCN(Cc2ccc([N+](=O)[O-])cc2)CCN1[C@H](CO)c1ccccc1	.	18.3%	7.9%
O=C(NNC(=O)C1CCC1)c1ccc(Cl)cc1	.	1.7%	-8.9%
CN(C)c1ccc(C2C3C(=O)NC(=O)C3ON2c2ccc(Cl)cc2)cc1 (stereo not drawn)	-3.4%	9.7%	9.5%
Cc1ccc(CSCC(=O)NCc2ccco2)cc1	0.4%	10.7%	-0.7%[10 µM]
CC(C)[C@@H](CC(=O)N[C@@H]1CCNC[C@H]1C(=O)N[C@H](CC(=O)N[C@@H](CCC(=O)O)CC(=O)O)Cc1c[nH]c2ccccc12)NC(=O)C[C@H](Cc1c[nH]c2ccccc12)NC(=O)[C@@H]1CNCC[C@H]1N	-0.6%	-21.0%	-1.6%
Cc1ccc(NC(=S)NC(NC(=O)C(C)(C)C)C(Cl)(Cl)Cl)c(C)c1 (stereo not drawn)	-0.9%	12.6µM*	-25.3%
O=C(N/N=C/C(Br)=C/c1ccccc1)C1CC1	5.2%	?	?
O=C1NC(=S)N(C(=O)c2ccc(F)cc2)/C1=C/c1ccccc1	-1.2%	13.4%	0.7%
SMILES	KinaseGlo FLuc	RORgamma inh	VP16 counter
CC1CC(C)CN(S(=O)(=O)c2ccc(C(=O)Nc3sccc3C(N)=O)cc2)C1 (stereo not drawn)	-2.0%	-13.8%	?
Cc1ccc(C(=O)n2c(=S)nc3ccccn32)cc1	?	1.58µM*	?
Cc1ccc(-c2nc(N)sc2-c2ccccc2)cc1C	-2.4%	7.94µM*	10µM*
Cc1ccc(C)c(NC(=S)NNC(=O)c2csc3c2CCCC3)c1	-5.1%	?	-25.6%
O=C(O)CCC(=O)NNC(=O)c1cccc(Br)c1	-3.0%	-1.3%	4.4%
COC(=O)N/N=C/c1cn(Cc2ccc(F)cc2)c2ccccc12	.	45.2%	2.6%
S=C(NC1CCCC1)NC1CCCC1	-0.7%	2.51µM*	?
O=C(NCc1ccc2c(c1)OCO2)C1CCCN1S(=O)(=O)c1ccc(Cl)cc1 (stereo not drawn)	-3.4%	2.4%	-15.7%
CN(c1ccccc1)S(=O)(=O)c1ccc(NC(=O)c2nc(S(C)(=O)=O)ncc2Cl)cc1	.	6.31µM*	2.82µM*
C/C(=N\Nc1nc(-c2ccccc2)cs1)c1cccs1	-15.9%	-8.5%	1.0%
COc1ccc(CCNC(=O)/C=C/c2ccc(OC)c(S(=O)(=O)N3CCOCC3)c2)cc1	.	-1.8%	6.4%
O=C(c1cc(COc2ccc3ncccc3c2)on1)N1CCCCCC1	-6.6%	?	?
C=CCn1c(SCC(=O)NCc2ccco2)nc2sc3c(c2c1=O)CCCC3	-2.4%	-6.4%	5.4%
C=C(C)C(O)/C=C/c1ccc(C)cc1 (stereo not drawn)	.	4.7%[10 µM]	-2.1%[10 µM]
Cn1c(CSCc2ccccc2)n[nH]c1=S	-1.3%	11.2µM*	?
CCc1n[n+](CC(=O)c2ccccc2)c(N)s1	10µM*	2.82µM*	2.24µM*
CCSc1nnc(NC(=O)C2Cc3ccccc3CN2C(=O)c2ccco2)s1 (stereo not drawn)	11.1%	10µM*	?
Cc1ccc(OCc2ccc(C(=O)O)o2)cc1C	.	?	-28.6%
Cn1c(COc2ccc(Cl)cc2)nnc1SCC(=O)NC1CCCC1	.	-8.4%	-3.5%
O=[N+]([O-])c1cc([N+](=O)[O-])c2cc3ccccc3nc2c1	.	3.16µM*	2.82µM*
Cc1ccc(/C=N/NC(=O)Cn2nnc(N)n2)o1	.	-3.3%	2.1%
COc1ccc(N=Cc2c(O)ccc3ccccc23)cc1	-3.4%	?	-23.9%
OC(CN1CCN(c2ccccc2)CC1)c1ccc2c(c1)CCN2 (stereo not drawn)	1.0%	?	-7.5%
COc1ccc(/C=C2\NC(=S)N(CC3CCCO3)C2=O)c(OC)c1 (stereo not drawn)	6.0%	15.8µM*	?
O=C(O)c1cc2ccccc2cc1Nc1ccccc1	.	26.3%	-5.6%
SMILES	KinaseGlo FLuc	RORgamma inh	VP16 counter
O=C(c1ccc(Cl)cc1Cl)c1ncc(C(F)(F)F)cc1Cl	0.1%	-0.4%	1.6%
COc1cccc(NC(=O)c2nc(S(C)(=O)=O)ncc2Cl)c1	.	3.98µM*	5.01µM*
CC(C)CCn1c(-c2nonc2N)nc2ccccc21	0.0%	10µM*	?
CN1CCN(CCC(=O)N/N=C/c2cc([N+](=O)[O-])ccc2O)CC1	-0.8%	?	?
COc1cc2c(c(OC)c1OC)-c1c(cc3c(c1OC)OCO3)CC(C)C(C)(O)C2OC(=O)c1ccccc1 (stereo not drawn)	.	35.1%	3.5%
Cc1ccc(C(=O)CCS(=O)(=O)c2ccc(F)cc2)cc1	.	3.16µM*	3.55µM*
N#C/C(=C\c1cccnc1)C(=O)Nc1ccc(S(N)(=O)=O)cc1	.	15.6%	0.6%
CN1CCN(S(=O)(=O)c2ccc(C(=O)Nc3ccccc3)cc2)CC1	2.5%	31.0%	3.6%
CCCCN(CC)CCNC(=O)Cn1cc2c(n1)-c1c(oc(C(=O)N3CCCC3)c1C)CC2	.	15.8µM*	?
O=C(CCN1CCOCC1)NNC(=S)NC(=O)c1ccccc1	1.4%	14.1µM*	-1.2%
CC(=O)N1CCN(c2ccc(NC(=S)NC(=O)/C=C/c3ccccc3)cc2)CC1	-0.1%	-32.9%	-2.3%
Cc1ccc(CC(=O)O/N=C(\N)Cc2ccc([N+](=O)[O-])cc2)cc1	0.0%	0.4%	?
O=C1c2ccccc2NC(c2ccc(Cl)cc2Cl)N1Cc1ccccc1 (stereo not drawn)	-3.8%	16.5%	-10.7%
O=C1C=C(NCCO)C(=O)c2cnccc21	-6.3%	3.55µM*	6.31µM*
CCC(=O)Nc1cccc(-n2nnnc2SCC(=O)N(C(C)C)C(C)C)c1	-1.5%	13.9%	-2.1%
COc1cccc(/C=N/NC(=O)c2ccc([N+](=O)[O-])cc2Cl)c1O	3.2%	0.355µM*	0.631µM*
